Source: PubChem BioAssay (NCATS)
Inconclusive results are not listed. The source made the active and inactive calls. Unless noted, the call rests on the fitted dose curve; in most records, active means well fitted curve in either direction with a large enough effect (not every such curve was filed as active); inconclusive means small, poorly fitted or top-dose-only effect, or another doubt; inactive means flat fitted curve, though single readings scatter.

Experiments:
[1] = target: Lysosomal acid glucosylceramidase (Homo sapiens) (UniProt P04062); experiment: Glucocerebrosidase-p2 (AID 348; in the data active means potency below about 10 µM; further: potency means the concentration at half of the fitted maximal effect); conditions: purified GBA, blue fluorogenic substrate, 40 min
Lysosomal acid glucosylceramidase (Homo sapiens), sequence (P04062 whole entry, looked up): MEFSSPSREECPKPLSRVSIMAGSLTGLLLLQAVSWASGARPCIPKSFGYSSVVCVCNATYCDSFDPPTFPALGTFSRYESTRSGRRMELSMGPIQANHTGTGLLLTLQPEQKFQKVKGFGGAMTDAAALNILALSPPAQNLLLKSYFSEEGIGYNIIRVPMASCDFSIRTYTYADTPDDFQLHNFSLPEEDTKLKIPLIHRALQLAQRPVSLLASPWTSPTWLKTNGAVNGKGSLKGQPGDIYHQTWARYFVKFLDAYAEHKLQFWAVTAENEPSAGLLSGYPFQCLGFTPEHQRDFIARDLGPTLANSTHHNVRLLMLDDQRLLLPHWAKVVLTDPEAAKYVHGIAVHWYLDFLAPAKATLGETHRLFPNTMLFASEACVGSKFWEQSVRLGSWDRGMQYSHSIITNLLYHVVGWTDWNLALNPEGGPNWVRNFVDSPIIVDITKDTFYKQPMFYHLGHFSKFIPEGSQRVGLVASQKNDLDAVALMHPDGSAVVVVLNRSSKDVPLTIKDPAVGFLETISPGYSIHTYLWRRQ
Procedure, shortened: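 Normal human glucocerebrosidase (0.2 nM) with blue fluorogenic substrate (80 uM final) in citrate/phosphate pH 5.9 with 10mM sodium taurocholate, 0.01% tween-20; 40 min RT, NaOH/glycine stop; fluorescence Ex 365/Em 440; AC50 from a titration from 0.6 nM upwards.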

[2] = AP1 Signaling Pathway (AID 357); conditions: ME-180 AP-1-bla reporter, EGF-induced, beta-lactamase ratio, 5 h; at 7.69 µM (top of the series) unless noted;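 further: ME-180 reporter cells stimulated with EGF at its EC50 level; on the % scale 0 is the no-effect control and ±100 the full control effect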
Procedure, shortened: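 Titration-series screen for positive or negative modulators of EC50 EGF-induced signaling in ME-180 cells carrying an AP-1-driven beta-lactamase reporter. After 5 hours at 37 degrees Celsius, CCF4 460nm/530nm emission ratio gave %Activity; AC50 values derived.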

[3] = target: Cytochrome P450 1A2 (Homo sapiens) (UniProt P05177); experiment: p450-cyp1a2 (AID 410; calls by dose curve; further: potency means the concentration at half of the fitted maximal effect;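 on activity change, negative = inhibition: -100% = full effect of reference inhibitor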); conditions: recombinant CYP1A2, luciferin-ME demethylation, luminescence; series mostly up to 57 µM
Cytochrome P450 1A2 (Homo sapiens), sequence (P05177 whole entry, looked up): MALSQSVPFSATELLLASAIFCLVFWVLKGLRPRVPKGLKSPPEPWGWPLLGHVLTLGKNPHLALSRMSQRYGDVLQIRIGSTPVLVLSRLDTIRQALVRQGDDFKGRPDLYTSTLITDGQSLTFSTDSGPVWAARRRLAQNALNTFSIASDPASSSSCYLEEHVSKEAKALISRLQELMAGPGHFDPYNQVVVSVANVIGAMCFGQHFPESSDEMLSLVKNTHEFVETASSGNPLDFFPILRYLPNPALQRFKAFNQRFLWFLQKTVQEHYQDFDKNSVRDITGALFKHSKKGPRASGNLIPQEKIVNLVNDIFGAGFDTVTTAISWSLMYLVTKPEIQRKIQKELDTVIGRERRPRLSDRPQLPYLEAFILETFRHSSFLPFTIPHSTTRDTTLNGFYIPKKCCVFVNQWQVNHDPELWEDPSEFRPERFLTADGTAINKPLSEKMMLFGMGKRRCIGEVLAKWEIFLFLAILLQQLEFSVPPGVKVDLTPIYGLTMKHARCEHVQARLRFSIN
Procedure, shortened: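 O-Demethylation of luciferin 6' methyl ether by human CYP1A2 is monitored as luciferase luminescence. Substrate sits at Km (100uM); enzyme is 20nM. Values are scaled to 57 uM furafylline as maximal inhibition.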

[4] = NFAT Signaling Pathway (AID 444); conditions: Jurkat NFAT-bla M1, carbachol, beta-lactamase ratio, 5 h; at 7.69 µM (top of the series) unless noted;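 further: carbachol stimulus at about its EC50 of 1 µM final; on the % scale 0 is the no-effect control and ±100 the full control effect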
Procedure, shortened: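 Jurkat cells carrying an NFAT-driven β-lactamase reporter and co-transfected muscarinic M1 receptor were treated with compound plus carbachol (1 uM final, an EC50 level) for 5 h at 37 °C. CCF4 loading followed for 1 h at RT; 460/530 nm ratio gave %activity.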

[5] = Stat Signaling Pathway (AID 446); conditions: ME-180 (cervical carcinoma) SIE beta-lactamase reporter, IL-6 stimulated, 5 h; at 7.69 µM (top of the series) unless noted;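 further: ME-180 cervical cancer cells given 40 pM IL-6 alongside compound; SIE-controlled beta-lactamase reporter measured as 460/530 nm FRET emission ratio; on the % scale 0 is the no-effect control and ±100 the full control effect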
Procedure, shortened: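 Compound effects on IL-6-induced STAT reporter activity were measured in ME-180 cells. After overnight culture, cells were co-treated with 40 pM IL-6 for 5 hrs before beta-lactamase substrate loading at room temperature.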

[6] = target: Glucocorticoid receptor (Homo sapiens) (UniProt P04150); experiment: GR-EFC Redistribution (AID 451; calls by dose curve; further: potency means the concentration at half of the fitted maximal effect); conditions: CHO-K1 GR-EFC translocation, beta-gal luminescence, 2 h
Glucocorticoid receptor (Homo sapiens), sequence (P04150 whole entry, looked up, the tested form may be a part): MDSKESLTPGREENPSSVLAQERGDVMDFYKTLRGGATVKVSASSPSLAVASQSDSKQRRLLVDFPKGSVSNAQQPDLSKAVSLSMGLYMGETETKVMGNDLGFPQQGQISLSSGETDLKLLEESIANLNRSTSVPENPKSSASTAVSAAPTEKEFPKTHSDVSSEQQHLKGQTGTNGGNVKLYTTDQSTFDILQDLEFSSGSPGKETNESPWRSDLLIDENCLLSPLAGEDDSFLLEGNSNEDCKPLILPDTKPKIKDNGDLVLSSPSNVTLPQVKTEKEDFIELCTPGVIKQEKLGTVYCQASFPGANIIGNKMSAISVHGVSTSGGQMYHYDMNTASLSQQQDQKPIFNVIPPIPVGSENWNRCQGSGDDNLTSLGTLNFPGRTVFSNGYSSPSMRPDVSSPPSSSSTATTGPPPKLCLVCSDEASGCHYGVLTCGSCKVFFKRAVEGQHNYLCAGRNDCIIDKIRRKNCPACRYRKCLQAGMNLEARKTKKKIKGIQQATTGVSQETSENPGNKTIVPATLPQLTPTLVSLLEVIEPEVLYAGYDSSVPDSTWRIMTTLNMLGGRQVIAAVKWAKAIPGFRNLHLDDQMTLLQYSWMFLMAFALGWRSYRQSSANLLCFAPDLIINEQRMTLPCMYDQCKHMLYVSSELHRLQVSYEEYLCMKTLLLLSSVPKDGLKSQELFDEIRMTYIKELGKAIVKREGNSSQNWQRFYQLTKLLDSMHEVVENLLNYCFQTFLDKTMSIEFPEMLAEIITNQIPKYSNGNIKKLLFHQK
Procedure, shortened: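 CHO-K1 cells stably expressing nuclear-localized β-gal enzyme acceptor and GR fused C-terminally to the enzyme donor fragment; ligand-driven nuclear translocation restores β-gal by complementation. Compounds titrated up to 46 uM final, 2 h at 37 °C; luminescence read.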

[7] = target: Mitogen-activated protein kinase 10 (Mus musculus) (UniProt Q61831); experiment: JNK3 AlphaScreen Assay (AID 530); conditions: JNK3 lysate, c-Jun phosphorylation; series mostly up to 57.1 µM;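 further: kinase came from lysate of stimulated human HepG2 cells; signal reports phosphorylation of biotinylated GST-cJun 1-79 at Ser73 with 10 µM ATP; on the % scale 0 is the no-effect control and ±100 the full control effect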
Procedure, shortened: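 Phosphorylation of biotinylated GST-cJun(1-79) at Ser73 is measured by AlphaScreen proximity luminescence. Enzyme is JNK3 in HepG2 lysates activated with interleukin-1beta and tumor necrosis factor alpha; ATP is 10 uM final.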

[8] = target: 3',5'-cyclic-AMP phosphodiesterase 4B (Homo sapiens) (UniProt Q07343); experiment: qHTS Assay for Inhibitors of PDE-IV (AID 607; active means well fitted activation curve with a large enough effect in the main read-out, with a control signal flat, not every such curve was filed as active; further: % of control where 0% means no effect); conditions: HEK293 ACTOne CNG channel cells, membrane potential fluorescence; series mostly up to 22.9 µM
3',5'-cyclic-AMP phosphodiesterase 4B (Homo sapiens), sequence (Q07343 whole entry, looked up): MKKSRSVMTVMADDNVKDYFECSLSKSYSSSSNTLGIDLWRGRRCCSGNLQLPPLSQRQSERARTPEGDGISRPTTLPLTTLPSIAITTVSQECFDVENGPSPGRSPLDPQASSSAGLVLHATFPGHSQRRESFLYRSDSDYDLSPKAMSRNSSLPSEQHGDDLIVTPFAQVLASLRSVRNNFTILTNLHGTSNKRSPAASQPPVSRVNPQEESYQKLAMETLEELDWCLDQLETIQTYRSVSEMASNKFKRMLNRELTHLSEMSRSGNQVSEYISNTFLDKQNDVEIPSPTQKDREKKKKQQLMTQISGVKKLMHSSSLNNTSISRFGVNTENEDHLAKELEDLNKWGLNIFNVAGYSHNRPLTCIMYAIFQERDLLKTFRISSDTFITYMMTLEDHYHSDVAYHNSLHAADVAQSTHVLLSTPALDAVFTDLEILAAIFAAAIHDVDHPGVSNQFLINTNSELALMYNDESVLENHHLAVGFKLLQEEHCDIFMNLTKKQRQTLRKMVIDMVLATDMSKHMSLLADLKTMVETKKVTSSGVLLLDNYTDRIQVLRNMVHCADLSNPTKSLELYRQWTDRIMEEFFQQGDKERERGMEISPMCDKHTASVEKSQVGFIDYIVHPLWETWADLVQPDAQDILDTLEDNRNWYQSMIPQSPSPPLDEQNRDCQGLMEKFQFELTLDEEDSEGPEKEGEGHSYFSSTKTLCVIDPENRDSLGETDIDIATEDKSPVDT
Procedure, shortened: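 ACTOne HEK293 cells carry a modified cAMP-gated CNG channel and express endogenous PDE4; plated 1000 cells/well, compounds up to 22.9 uM final. Membrane-potential dye fluorescence (ex 535/em 590) was read; parental cells received 10 uM forskolin + 100 uM RO 20-1724.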

[9] = qHTS Assay for Lipid Storage Modulators (AID 1519; calls by dose curve); conditions: Drosophila S3 cells, BODIPY lipid droplet/cell ratio, laser cytometry, cells loaded with oleic acid; for activity change, negative = inhibition: at 57.5 µM (top of the series)
Procedure, shortened: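 Cells seeded at 5,000 per well were treated with compounds over a concentration series and loaded with oleic acid (400 uM, as added). Lipid droplet fluorescence (488 nm excitation, 500-530 nm channel) was read by laser-scanning cytometry and normalized to 20 uM Triacsin C.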

[10] = Primary qHTS for small molecule stabilizers of the endoplasmic reticulum resident proteome: Secreted ER Calcium Modulated Protein (SERCaMP) assay (AID 1508630; active means well fitted inhibition curve with a large enough effect; further: on the % scale 0 is the no-effect control and ±100 the full control effect); conditions: SH-SY5Y GLuc-SERCaMP (Gaussia luciferase released on ER calcium loss) secretion, thapsigargin, luminescence; series mostly up to 38.4 µM
Procedure, shortened: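 The SH-SY5Y reporter protocol was run at 3 concentrations up to 38.3 uM (primary) or 11 concentrations (follow-up): 16 h compound, 100 nM thapsigargin for 4 h, then extracellular luciferase luminescence.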

[11] = measured here: cell count channel max response
[12] = measured here: lipid channel max response

Row | SMILES | Potency [1] | activity change, negative = inhibition [2] | Potency [3] | activity change, negative = inhibition [4] | activity, negative = inhibition [5] | Potency [6] | outcome [7] | Potency [8] | activity change, negative = inhibition [9] | max response [9, 11] | max response [9, 12] | Potency [10]
1 | COCC(=O)N1CCC2(CC1)CN(C(=O)Nc1cccc(F)c1)C2 | > 11.4 µM (inactive) | -27.6% (inactive) | inactive | 9.78% (inactive) | -2.66% (inactive) | > 46 µM (inactive) | inactive | inactive | 8.39% (inactive) | 17.5% | 29% | inactive
2 | CN1CCCC2(CCN(C(=O)c3cccn3C)CC2)C1 | > 11.4 µM (inactive) | -4.17% (inactive) | inactive | -4.14% (inactive) | 7.29% (inactive) | > 46 µM (inactive) | inactive | inactive | 1.86% (inactive) | 11.8% | 16.9% | inactive
3 | O=C(c1cnccn1)N1CCC2(CCN(Cc3nccs3)CC2)CC1 | > 11.4 µM (inactive) | 2.79% (inactive) | inactive | 9.93% (inactive) | 3.3% (inactive) | > 46 µM (inactive) | inactive | inactive | 2.95% (inactive) | -0.576% | 4.52% | inactive
4 | CC(=O)N1CCC2(CCN(Cc3cc(C(F)(F)F)cc(C(F)(F)F)c3)CC2)CC1 | > 11.4 µM (inactive) | -20.5% (inactive) | 15.8 µM (active) | -19.4% (inactive) | 8.31% (inactive) | > 46 µM (inactive) | inactive | inactive | 2.13% (inactive) | 6.37% | 10.7% | inactive
5 | O=C(Nc1cccc(F)c1)N1CCC2(CCNCC2)CC1 | > 11.4 µM (inactive) | -5.25% (inactive) | inactive | -3.25% (inactive) | -4.9% (inactive) | > 46 µM (inactive) | inactive | inactive | 2.6% (inactive) | 17.4% | 23.2% | inactive
6 | O=C(Nc1ccccc1)N1CCC2(CC1)CCN(C(=O)c1csnn1)CC2 | > 11.4 µM (inactive) | -1.74% (inactive) | inactive | 11.2% (inactive) | -9.72% (inactive) | > 46 µM (inactive) | inactive | inactive | 4.48% (inactive) | 16.6% | 23.2% | inactive
7 | COc1ccc(NC(=O)N2CCC3(CC2)CCN(C(=O)c2cnccn2)CC3)cc1 | > 11.4 µM (inactive) | -11.1% (inactive) | 10 µM (active) | 9.86% (inactive) | 0.353% (inactive) | > 46 µM (inactive) | inactive | inactive | 7.44% (inactive) | 7.1% | 18.9% | inactive
